Percent Effect data for 11 molecules are collected here from ChEMBL document CHEMBL3988442, “University of Dundee, Small-Polar-MMV Screening Library” (2021).

Set-up in all cases: scale not given: direction of the effect not stated beside the values
Test [1] concerns the target Protein translocase subunit SecA (Escherichia coli (strain K12)) (UniProt P10408). The experiment in a line: Assay to Identify E. coli SecA ATPase Inhibitors. It is filed as functional. Particulars: 30 µM.
Test [2] has as its target T1, Ubiquitin-activating enzyme e1, putative (Leishmania donovani (strain BPK282A1)) (UniProt E9BSI1).
T1 sequence (whole entry): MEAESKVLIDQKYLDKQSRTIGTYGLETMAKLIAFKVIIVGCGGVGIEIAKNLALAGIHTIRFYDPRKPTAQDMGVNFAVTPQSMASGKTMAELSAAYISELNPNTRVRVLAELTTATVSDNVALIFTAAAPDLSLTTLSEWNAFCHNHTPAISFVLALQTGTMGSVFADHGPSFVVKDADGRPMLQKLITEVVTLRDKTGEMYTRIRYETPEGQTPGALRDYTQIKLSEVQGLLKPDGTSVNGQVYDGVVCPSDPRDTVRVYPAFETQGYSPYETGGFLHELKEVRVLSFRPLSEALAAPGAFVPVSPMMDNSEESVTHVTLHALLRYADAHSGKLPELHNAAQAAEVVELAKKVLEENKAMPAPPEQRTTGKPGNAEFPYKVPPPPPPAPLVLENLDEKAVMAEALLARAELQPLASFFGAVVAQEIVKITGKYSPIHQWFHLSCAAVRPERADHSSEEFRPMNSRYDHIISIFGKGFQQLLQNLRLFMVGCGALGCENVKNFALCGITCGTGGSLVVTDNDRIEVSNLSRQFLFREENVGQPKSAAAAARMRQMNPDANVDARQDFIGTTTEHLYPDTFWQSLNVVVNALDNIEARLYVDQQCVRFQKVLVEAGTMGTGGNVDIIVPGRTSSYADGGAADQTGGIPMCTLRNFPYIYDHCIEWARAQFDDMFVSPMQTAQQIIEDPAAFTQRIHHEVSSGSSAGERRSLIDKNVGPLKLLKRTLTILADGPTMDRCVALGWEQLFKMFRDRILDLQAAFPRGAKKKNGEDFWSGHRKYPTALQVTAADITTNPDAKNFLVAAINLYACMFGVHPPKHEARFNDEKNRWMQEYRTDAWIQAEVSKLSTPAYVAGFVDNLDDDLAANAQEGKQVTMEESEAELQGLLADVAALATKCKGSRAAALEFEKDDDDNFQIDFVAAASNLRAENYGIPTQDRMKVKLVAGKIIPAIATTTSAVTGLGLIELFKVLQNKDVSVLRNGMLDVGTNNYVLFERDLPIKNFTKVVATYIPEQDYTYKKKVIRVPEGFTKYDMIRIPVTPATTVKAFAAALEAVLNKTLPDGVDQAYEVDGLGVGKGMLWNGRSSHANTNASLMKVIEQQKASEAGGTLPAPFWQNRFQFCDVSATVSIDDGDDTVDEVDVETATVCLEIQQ
The experiment in a line: Leishmania donovani Ubiquitin Activating Enzyme (LdE1). It is filed as functional. Particulars: 30 µM.

The target of test [3] is AMP-activated protein kinase, AMPK (Homo sapiens) (UniProt P54646+O43741+P54619+Q9UGJ0+Q9Y478+Q13131+Q9UGI9). The experiment in a line: AMP-dependent Kinase enzyme assay. An in vitro enzyme assay that detects ADP turnover that is directly proportional to AMPK activity. This uses naive AMPK that is activated during the assay with MK-8722. The class given is functional. Particulars: 30 µM.

Test [4] has as its target Sialic acid-binding Ig-like lectin 9 (Homo sapiens) (UniProt Q9Y336). The experiment in a line: Hs-Siglec9 ALPHAscreen SOP 20170721. Particulars: 10 µM. (In general: In Alpha technology, singlet oxygen from a donor bead excites a nearby acceptor bead.)
Test [5] deals with Trypanosoma cruzi. The experiment in a line: Trypanosoma cruzi phosphomannomutase and mannose-1-phosphate guanylyltransferase assay. The class given is functional. The following applies: 10 µM.
The target in test [6] is T2, Arginase-2, mitochondrial (Homo sapiens) (UniProt P78540).
T2 sequence (whole entry): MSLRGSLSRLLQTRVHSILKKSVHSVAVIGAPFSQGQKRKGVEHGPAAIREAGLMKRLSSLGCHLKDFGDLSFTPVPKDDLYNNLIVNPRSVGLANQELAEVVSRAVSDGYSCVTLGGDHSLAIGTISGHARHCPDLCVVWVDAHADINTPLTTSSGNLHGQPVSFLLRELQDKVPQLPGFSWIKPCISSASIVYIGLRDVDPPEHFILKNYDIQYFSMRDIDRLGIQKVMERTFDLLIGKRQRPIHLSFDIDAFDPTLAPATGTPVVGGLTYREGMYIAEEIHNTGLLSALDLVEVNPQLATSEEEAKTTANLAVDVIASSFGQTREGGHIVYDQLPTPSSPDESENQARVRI
The experiment in a line: in vitro enzyme assay to detect the production of urea directly proportional to the activity of Arginase II. Also: in the data most compounds retested in dose-response had high values. It is filed as functional. The following applies: 33.3 µM.

Test [7] concerns the target T3, Proteasome subunit beta (Trypanosoma cruzi) (UniProt O96673).
T3 sequence (whole entry): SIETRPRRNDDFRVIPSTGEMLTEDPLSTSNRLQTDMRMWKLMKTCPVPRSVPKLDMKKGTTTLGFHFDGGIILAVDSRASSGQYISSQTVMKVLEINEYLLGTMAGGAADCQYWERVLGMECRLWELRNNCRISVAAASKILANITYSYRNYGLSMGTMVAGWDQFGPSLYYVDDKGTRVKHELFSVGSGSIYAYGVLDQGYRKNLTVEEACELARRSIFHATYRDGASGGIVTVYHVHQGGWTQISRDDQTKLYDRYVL
The experiment in a line: Trypanosoma cruzi proteasome chymotrypsin-like activity (TcProtChymo) assay. Also: in the data most compounds retested in dose-response had high values. The following applies: 9.37 µM. It is filed as functional.

The species named for test [8] is Homo sapiens. The experiment in a line: To identify inhibition of the IFN signalling (Jak-Stat) pathway via expression of an eGFP reporter gene under the control of an IFN-stimulated response element (ISRE) containing MxA promoter. It is filed as functional. The following applies: 30 µM. For orientation: Reporter assays use an easily measured gene product as a stand-in for the process of interest.

Test [9] concerns the target T4, Tyrosyl-tRNA synthetase, putative (Trypanosoma cruzi (strain CL Brener)) (UniProt Q4DSP6).
T4 sequence (whole entry): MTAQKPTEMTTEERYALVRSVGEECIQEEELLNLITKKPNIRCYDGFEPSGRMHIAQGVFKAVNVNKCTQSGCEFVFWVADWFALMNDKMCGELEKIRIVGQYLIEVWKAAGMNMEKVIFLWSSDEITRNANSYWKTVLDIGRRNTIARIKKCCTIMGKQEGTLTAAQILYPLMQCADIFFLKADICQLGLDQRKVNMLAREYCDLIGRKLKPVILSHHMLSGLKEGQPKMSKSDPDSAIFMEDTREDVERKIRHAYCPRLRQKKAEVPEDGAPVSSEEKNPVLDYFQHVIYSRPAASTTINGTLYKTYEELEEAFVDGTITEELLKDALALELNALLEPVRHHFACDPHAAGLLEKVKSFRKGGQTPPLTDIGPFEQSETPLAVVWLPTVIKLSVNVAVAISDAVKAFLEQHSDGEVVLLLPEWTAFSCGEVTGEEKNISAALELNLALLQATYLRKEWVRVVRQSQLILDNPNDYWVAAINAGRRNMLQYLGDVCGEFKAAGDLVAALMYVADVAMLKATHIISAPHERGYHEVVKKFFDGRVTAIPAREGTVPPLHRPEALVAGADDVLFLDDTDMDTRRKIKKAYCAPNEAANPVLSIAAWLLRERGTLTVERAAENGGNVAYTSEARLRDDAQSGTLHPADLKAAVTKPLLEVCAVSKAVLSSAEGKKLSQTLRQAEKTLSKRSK
The experiment in a line: Trypanosoma cruzi tyrosyl tRNA synthetase (TcYRS) _High Tyrosine SOP. Also: in the data most compounds retested in dose-response had high values. The class given is functional. The following applies: 30 µM.

For test [10], the target named is T4, Tyrosyl-tRNA synthetase, putative (Trypanosoma cruzi (strain CL Brener)). The experiment in a line: Trypanosoma cruzi tyrosyl tRNA synthetase (TcYRS) SOP. It is filed as functional. Particulars: 30 µM.
Test [11] deals with Chromo domain-containing protein 1 (Saccharomyces cerevisiae (strain ATCC 204508 / S288c) (Baker's yeast)) (UniProt P32657). The experiment in a line: ScCHD-1 Enzyme Inhibition Assay. Also: in the data most compounds retested in dose-response had high values. The class given is functional. The following applies: 30 µM.

For some of these results: Measured potencies and affinities stand elsewhere.

Sequence of Sialic acid-binding Ig-like lectin 9 (Homo sapiens) (Q9Y336 whole entry): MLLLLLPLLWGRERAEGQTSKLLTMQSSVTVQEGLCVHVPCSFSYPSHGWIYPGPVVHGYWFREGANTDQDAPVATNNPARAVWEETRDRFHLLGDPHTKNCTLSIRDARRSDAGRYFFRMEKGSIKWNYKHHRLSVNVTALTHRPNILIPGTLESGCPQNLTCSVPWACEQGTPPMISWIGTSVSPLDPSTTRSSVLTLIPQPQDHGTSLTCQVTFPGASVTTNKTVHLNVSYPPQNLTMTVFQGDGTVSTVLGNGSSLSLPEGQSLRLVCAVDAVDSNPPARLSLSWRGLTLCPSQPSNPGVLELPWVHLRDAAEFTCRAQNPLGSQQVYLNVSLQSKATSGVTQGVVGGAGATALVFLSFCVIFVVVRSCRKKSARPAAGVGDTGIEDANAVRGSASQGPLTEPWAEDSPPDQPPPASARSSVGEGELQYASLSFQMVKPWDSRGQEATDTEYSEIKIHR
Sequence of Chromo domain-containing protein 1 (Saccharomyces cerevisiae (strain ATCC 204508 / S288c) (Baker's yeast)) (P32657 whole entry, the tested form may be a part): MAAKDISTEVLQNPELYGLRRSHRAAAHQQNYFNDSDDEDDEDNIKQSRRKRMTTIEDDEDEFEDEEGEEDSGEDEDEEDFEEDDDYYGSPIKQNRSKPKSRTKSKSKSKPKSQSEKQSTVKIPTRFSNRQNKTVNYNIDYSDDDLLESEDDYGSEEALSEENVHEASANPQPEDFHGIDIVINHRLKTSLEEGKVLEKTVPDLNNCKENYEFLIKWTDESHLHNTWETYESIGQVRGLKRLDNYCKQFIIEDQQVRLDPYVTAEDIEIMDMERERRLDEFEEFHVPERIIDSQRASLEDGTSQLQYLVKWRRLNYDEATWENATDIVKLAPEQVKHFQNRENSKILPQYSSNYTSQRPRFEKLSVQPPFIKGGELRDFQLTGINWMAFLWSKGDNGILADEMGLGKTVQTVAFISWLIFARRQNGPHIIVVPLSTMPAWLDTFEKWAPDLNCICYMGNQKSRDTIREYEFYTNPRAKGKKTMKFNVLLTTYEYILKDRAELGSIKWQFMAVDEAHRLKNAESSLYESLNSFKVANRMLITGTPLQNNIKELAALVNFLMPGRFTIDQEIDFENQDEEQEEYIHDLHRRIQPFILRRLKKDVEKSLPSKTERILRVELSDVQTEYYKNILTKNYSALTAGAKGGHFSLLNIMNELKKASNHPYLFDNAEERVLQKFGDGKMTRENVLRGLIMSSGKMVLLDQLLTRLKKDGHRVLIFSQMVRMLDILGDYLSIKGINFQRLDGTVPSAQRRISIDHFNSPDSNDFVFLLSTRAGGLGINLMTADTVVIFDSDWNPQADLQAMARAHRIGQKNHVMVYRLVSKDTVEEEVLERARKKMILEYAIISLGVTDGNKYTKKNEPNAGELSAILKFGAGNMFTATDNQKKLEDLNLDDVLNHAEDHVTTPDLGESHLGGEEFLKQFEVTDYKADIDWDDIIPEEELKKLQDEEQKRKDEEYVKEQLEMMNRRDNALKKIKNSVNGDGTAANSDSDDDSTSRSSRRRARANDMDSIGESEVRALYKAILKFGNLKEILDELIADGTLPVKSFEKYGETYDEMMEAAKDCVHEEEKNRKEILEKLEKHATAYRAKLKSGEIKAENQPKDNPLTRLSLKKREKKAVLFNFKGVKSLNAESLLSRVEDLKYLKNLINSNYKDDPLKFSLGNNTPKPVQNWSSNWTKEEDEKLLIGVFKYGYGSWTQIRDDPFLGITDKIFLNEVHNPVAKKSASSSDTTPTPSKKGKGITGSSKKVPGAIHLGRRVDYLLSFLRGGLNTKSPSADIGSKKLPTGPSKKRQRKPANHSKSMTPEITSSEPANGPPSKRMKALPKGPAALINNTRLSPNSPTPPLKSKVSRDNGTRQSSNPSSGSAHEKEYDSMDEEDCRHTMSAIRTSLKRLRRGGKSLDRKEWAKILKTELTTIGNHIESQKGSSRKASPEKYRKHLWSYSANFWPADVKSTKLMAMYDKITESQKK
Sequence of Protein translocase subunit SecA (Escherichia coli (strain K12)) (P10408 whole entry): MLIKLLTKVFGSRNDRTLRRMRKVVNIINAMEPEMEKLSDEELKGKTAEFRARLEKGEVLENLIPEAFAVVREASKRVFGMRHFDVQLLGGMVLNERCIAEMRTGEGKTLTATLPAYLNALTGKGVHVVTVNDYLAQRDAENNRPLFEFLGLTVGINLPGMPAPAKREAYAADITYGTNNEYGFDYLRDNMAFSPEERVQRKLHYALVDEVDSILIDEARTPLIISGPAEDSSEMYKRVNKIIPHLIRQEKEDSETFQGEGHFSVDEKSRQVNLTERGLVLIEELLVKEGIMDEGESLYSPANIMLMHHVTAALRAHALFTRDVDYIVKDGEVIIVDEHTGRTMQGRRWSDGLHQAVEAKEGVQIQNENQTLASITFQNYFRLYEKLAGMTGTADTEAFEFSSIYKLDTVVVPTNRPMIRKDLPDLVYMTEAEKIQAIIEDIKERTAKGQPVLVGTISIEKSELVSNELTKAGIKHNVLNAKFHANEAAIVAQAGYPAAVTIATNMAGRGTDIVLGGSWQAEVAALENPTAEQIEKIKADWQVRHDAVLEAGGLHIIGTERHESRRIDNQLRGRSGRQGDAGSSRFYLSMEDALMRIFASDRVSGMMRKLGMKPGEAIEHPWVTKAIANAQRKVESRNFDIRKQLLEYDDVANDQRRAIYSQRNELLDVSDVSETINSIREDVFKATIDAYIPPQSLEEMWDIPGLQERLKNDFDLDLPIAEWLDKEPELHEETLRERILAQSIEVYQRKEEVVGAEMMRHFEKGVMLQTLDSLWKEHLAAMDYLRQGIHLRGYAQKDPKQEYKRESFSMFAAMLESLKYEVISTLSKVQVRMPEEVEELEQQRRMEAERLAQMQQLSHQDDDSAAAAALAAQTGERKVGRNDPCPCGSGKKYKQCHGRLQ

Take `Cn1cnnc1C1CCCN(C(=O)NCCc2ccccc2F)C1` (stereo unspecified): the Percent Effect in [1] is -3%; in [2], 10.4%; in [3], -0.267%; in test [4], -7.57%; in test [5] it was 5.97%; in test [6] it was 6.53%. For the same molecule, the Percent Effect in test [7] was 6.71%; in test [8], 11.1%; in test [9], 3.81%; in test [10], 14.1%; in test [11] it was -9.4%.

Consider `CCc1noc(C(C)N(C)CC(=O)Nc2ccc(C)cc2)n1` (stereo unspecified), for which the Percent Effect is -4.41% in test [1]; 0% in test [2]; 2.85% in [3]; 1.79% in [4]; -2.55% in test [5]; -0.455% in test [6]. In addition, the Percent Effect in test [7] was -0.887%; in test [8], -0.282%; in test [9], -1.07%; in test [10], -2.5%; in test [11], 2.11%.

As to `CCCNCC1(O)CCCN(Cc2cccc(C)c2)C1=O` (stereo unspecified), the Percent Effect is -3.44% in test [1]; 0% in [2]; 3.08% in test [3]; -2.93% in test [4]; 1.57% in test [5]; -1.82% in [6]. The Percent Effect in [7] was -2.66%; in test [8], -21.7%; in [9] it was 3.23%; in [10], 5%; in test [11], -1.9%.

On to `Cc1ccc(C(=O)NCCCNS(C)(=O)=O)c(=O)[nH]1`, for which the Percent Effect was -3.74% in test [1]; 16.2% in test [2]; -2.72% in [3]; 4.72% in test [4]; 2.54% in test [5]; 5% in [6]. Besides, the Percent Effect in [7] is 22.4%; in test [8] it was -1.74%; in [9] it was 10.9%; in test [10], 18.3%; in [11], -7.91%.

Consider `COC(CNC(=O)N1CCC(n2cncn2)CC1)c1ccccc1` (stereo unspecified), for which the Percent Effect was -0.684% in test [1]; -3.8% in test [2]; 13.4% in test [3]; 3.12% in test [4]; -1.13% in test [5]; 1.94% in test [6]. Further, the Percent Effect in test [7] is 0.686%; in test [8], 0.165%; in test [9], 2.08%; in [10] it was 2.53%; in [11] it was -14.3%.

For `CC(=O)Nc1ncc(S(=O)(=O)Nc2ccc(F)cc2F)s1`, the Percent Effect is -1.2% in test [1]; 9.33% in [2]; -2.12% in test [3]; -4.17% in [4]; -6.68% in test [5]; -5.11% in [6]. Further, the Percent Effect in test [7] is 19%; in test [8] it was 12.9%; in test [9], 3.17%; in test [10] it was 10.3%; in test [11], -9.04%.

With `O=C(NCc1ccc(F)cc1)N1CCC(C2OCCO2)CC1`, the Percent Effect in test [1] is -3.74%; in test [2], 7.89%; in test [3], 6.23%; in [4], 6.03%; in [5] it was -1.66%; in test [6] it was -8.28%. In addition, the Percent Effect was 12.4% in [7]; 13.8% in [8]; 6.38% in [9]; 13% in test [10]; -4.56% in [11].

Consider `CS(=O)(=O)CCC(=O)Nc1cnn(-c2ccccc2Cl)c1`, for which the Percent Effect in test [1] was -5.57%; in [2], 13.5%; in [3], -8%; in test [4], 12.3%; in test [5], 2.88%; in test [6], -0.185%. For the same molecule, the Percent Effect in test [7] is 6.28%; in [8], 6.38%; in [9], 7.92%; in test [10], 18.3%; in [11] it was -8.04%.

For `COc1ccc(NC(=O)CCC2CCCN(Cc3ncon3)C2)cc1Cl` (stereo unspecified), the Percent Effect in test [1] was -3.35%; in test [2], 10.7%; in [3] it was -3.08%; in [4], 17.1%; in [5], 2.82%; in [6] it was 7.81%. Besides, the Percent Effect in test [7] is 24.8%; in test [8], -6.37%; in [9] it was 8.2%; in test [10] it was 18.5%; in test [11], 92.7%.

Consider `COc1ccc(S(=O)(=O)N2CCC(S(C)(=O)=O)CC2)cc1C`, for which the Percent Effect in [1] is -3.14%; in [2] it was 7.79%; in test [3] it was 3.88%; in test [4] it was 0.29%; in test [5], 4.04%; in [6], 1.94%. The Percent Effect in [7] was 4.7%; in test [8], -5.43%; in [9], 3.17%; in test [10], 11.5%; in test [11] it was -6.76%.

`COc1ccc(CN2CCc3ncnc(OC(C)C)c3CC2)cc1`: the Percent Effect in [1] was 2.24%; in [2], 10.7%; in test [3] it was 7.06%; in [4], -5.75%; in test [5] it was -6.37%; in test [6] it was -53.9%. Besides, the Percent Effect in test [7] was 16.2%; in test [8], 19%; in test [9], -14.6%; in test [10], 0%; in [11], -4.41%.
